Measured values published in PubChem BioAssay AID2058 (Sanford-Burnham Center for Chemical Genomics, 2009).
Screen size: about 290,000 compounds; about 150 (0.052%) were called active.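 The calls were made as follows: active = inhibition of at least 50% with at least 30 cells and total cytoplasm GFP at most 10,000,000; inconclusive = under 30 cells or total GFP of 10,000,000 plus; inactive = the rest.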 Shown is part of a subset that was picked to be rich in actives. Results with a measured potency or affinity are listed apart.

Target: G-protein coupled receptor 35 (Homo sapiens) (UniProt Q9HC97)
Test: GPR35 antagonists blocking zaprinast-driven arrestin recruitment, primary screen, imaging, U2OS, beta-arrestin-GFP, zaprinast agonist (AID 2058)
Details: U2OS GPR35 beta-arrestin-GFP translocation imaging, zaprinast antagonism; at 10 µM; active compounds read high

Sequence of G-protein coupled receptor 35 (Homo sapiens) (Q9HC97 whole entry, looked up): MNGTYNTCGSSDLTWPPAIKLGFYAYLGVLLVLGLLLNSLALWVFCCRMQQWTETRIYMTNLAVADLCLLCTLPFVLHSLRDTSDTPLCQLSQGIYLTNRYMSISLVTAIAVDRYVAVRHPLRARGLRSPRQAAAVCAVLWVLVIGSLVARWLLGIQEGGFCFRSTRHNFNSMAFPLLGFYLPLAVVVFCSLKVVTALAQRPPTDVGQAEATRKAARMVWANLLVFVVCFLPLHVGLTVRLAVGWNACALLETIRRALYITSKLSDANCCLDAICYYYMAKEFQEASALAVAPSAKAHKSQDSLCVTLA

inhibition, active:
COc1cc(/C=C2/SC(=S)N(Cc3ccccc3)C2=O)cc(Cl)c1O 74.4%
O=c1cc(N=Nc2ccc(Cl)cc2)[nH]c(=O)[nH]1 52.2%

inhibition, inactive:
CCOCC(O)CS(=O)(=O)c1ccccn1 (stereo not drawn) -4.6%
O=[N+]([O-])c1c(-c2cn[nH]c2)n[nH]c1-c1cn[nH]c1 -2%
CCOC(=O)CC1C(=O)NCCN1C1CCCC1 (stereo not drawn) 9.7%
CCc1cccc2c(C(=O)C(F)(F)F)cn(CC(=O)N3CCOCC3)c12 7.2%
CCOc1cc(/C=C(\C#N)c2nc3ccccc3[nH]2)ccc1OC(C)C(=O)O (stereo not drawn) 9.3%
N#CC1=C(N)C(C#N)(C#N)[C@H](c2cccnc2)[C@H]2CN(C(=O)OCc3ccccc3)CC=C12 0.1%
Cc1ccccc1C(=O)N1CCCN(C(=O)c2ccccc2C)CC1 -12.2%
COc1cc(C(=S)N2CCOCC2)ccc1OC(=O)c1cc([N+](=O)[O-])c(C)c([N+](=O)[O-])c1 10.7%
CCN(c1ccccc1)S(=O)(=O)c1ccc(Cl)c(NC(=O)CSc2n[nH]c(N)n2)c1 0.7%
CSC1=NSC2=NC(=O)/C(=C/c3coc4ccccc4c3=O)C(=N)N12 4.5%
CCOCCCNC(=O)C(c1ccc(Cl)cc1)N1CCN(c2ccccc2)CC1 (stereo not drawn) 5.9%
Cc1[nH]c2ccccc2c1/C=C/c1nc2ccccc2c(=O)[nH]1 -11.7%
CCN(CC)S(=O)(=O)c1ccc(Cl)c(NC(=O)c2cc(Cl)ccc2Cl)c1 7.1%
O=C(CNC(=O)N1CC(=O)Nc2ccccc21)Nc1ccc(F)c(Cl)c1 -6.4%
CC(C)(C)OC(=O)N1CC=C2C(C#N)=C(N)C(C#N)(C#N)[C@H](c3cccnc3)[C@H]2C1 3.8%
CC(=O)n1cc(N(C(=O)CCl)c2ccc([N+](=O)[O-])cc2)c2ccccc21 -2.4%
CC1(C)CC(NCCN2CCN(C3=CC(=C(C#N)C#N)CC(C)(C)C3)CC2)=CC(=C(C#N)C#N)C1 -1%
COc1cccc(NC(=O)NNC(=O)CCc2ccc(O)c(O)c2)c1 11.4%
CCOC(=O)c1ccc(NC(=O)CCc2c(C)nc3ncnn3c2C)cc1 10.9%
CC(=O)N1CC=C2C(C#N)=C(N)C(C#N)(C#N)C(CCc3ccccc3)C2C1 (stereo not drawn) -5.1%
CCN1C(=O)/C(=C/C=C2/Sc3ccccc3N2CCO)SC1=S -15.5%
N#CC(C#N)=C1C=C2C=C(N3CCOCC3)CCC2CC1 (stereo not drawn) 1.7%
CCOc1ccccc1N(C)C(=O)Cn1ncc2c([nH]c3ccc(C)cc32)c1=O -6.9%
COc1cccc(Cn2cccc(NC(=O)NCc3ccccc3)c2=O)c1 -1%
Cc1cc(C)cc(N=Cc2[nH]c3ccc(Br)c(Cl)c3c2O)c1 41%
O=S(=O)(NCCSc1ccccc1)c1cccs1 -13.8%
O=C(CCN1C(=O)/C(=C/c2ccc3c(c2)OCO3)SC1=S)Nc1cccc(C(=O)O)c1 -7.5%
Cc1c(C(=O)Nc2ccc(Cc3ccncc3)cc2)cccc1[N+](=O)[O-] -1.8%
COc1ccc(C(=O)/C=C/c2ccc(N(C)C)cc2)c(OC)c1 21.5%
COC(=O)C1=C(C)N=C2SCCC(=O)N2C1c1cc(Br)ccc1OC (stereo not drawn) -10.8%
O=C(Nc1nc2ccc3ccccc3c2s1)c1ccc(N2CCCCC2)c([N+](=O)[O-])c1 5.5%
